In the library only some 3.5% were active in any assay of this set; here they are far more common.
BJeLR lethal = BJeLR cell viability loss. BJeLR (HRASV12) viability, CellTiter-Glo ATP luminescence, 48 h. 300,000 tested, 0.17% active. inhibition, % (test concentration not listed); in the data active = inhibition above about 50%; inconclusive = no clear call, values can overlap the other calls
BoNT-F LC inh = inhibitors of Botulinum neurotoxin F light chain protease | Multiplex microsphere protease cleavage assay, flow cytometry | inhibition, % at 10 µM | 360,000 tested, 0.22% active; in the data active = inhibition above about 35%, passing the limit was not always enough; inconclusive = no clear call, values can overlap the other calls; also: plate controls were buffer without enzyme for full effect and enzyme alone for no effect
BoNT A protease = blocks Botulinum neurotoxin A light chain protease; 360,000 tested, 0.17% active; inhibition, % at 10 µM; AID 588499; multiplex microsphere protease substrate cleavage, flow cytometry; also: plate controls were buffer without enzyme for full effect and enzyme alone for no effect
Anthrax LF inh2 = inhibitors of Bacillus anthracis lethal factor protease. inhibition, % at 10 µM. multiplex microsphere protease cleavage assay, LF. 360,000 tested, 0.12% active. P15917. AID 588501; also: plate controls were buffer without enzyme for full effect and enzyme alone for no effect
Target sequence (P15917 whole entry, looked up): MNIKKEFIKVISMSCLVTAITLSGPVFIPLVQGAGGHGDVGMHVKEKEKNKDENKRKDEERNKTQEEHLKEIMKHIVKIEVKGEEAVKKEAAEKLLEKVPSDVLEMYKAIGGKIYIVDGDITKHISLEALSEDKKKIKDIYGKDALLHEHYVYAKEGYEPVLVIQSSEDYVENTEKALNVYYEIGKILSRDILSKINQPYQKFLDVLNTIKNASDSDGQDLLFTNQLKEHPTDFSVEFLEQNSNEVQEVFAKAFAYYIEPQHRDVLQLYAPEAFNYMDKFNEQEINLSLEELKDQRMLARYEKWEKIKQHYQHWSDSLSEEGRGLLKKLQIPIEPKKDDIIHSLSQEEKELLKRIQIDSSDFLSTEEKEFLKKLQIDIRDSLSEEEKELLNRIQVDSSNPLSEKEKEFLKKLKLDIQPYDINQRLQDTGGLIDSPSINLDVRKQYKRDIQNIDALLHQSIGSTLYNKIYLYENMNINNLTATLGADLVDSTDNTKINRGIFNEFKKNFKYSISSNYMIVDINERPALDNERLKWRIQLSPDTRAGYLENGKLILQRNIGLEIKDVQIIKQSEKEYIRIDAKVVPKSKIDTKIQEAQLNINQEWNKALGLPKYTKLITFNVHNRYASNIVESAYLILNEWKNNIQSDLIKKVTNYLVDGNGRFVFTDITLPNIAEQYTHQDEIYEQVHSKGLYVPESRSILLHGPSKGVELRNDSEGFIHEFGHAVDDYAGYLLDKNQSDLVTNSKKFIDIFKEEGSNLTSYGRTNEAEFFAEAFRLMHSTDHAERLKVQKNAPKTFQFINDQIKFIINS
Bead autofluor = compound fluorescence in toxin protease inhibitor counterscreen | compound autofluorescence counterscreen, microsphere flow cytometry; stronger effect = higher value | AID 624483 | 360,000 tested, 3.1% active | fluorescence intensity (no concentration beside the values); in the data active = fluorescence intensity above about 16000; inconclusive = no clear call, values can overlap the other calls
Active calls of the source: *; ? = inconclusive; / = no result given. Rule as the data show it, unless noted: active = inhibition above about 30%; inconclusive = no clear call, values can overlap the other calls; inactive = below that.

SMILES | BJeLR lethal | BoNT-F LC inh | BoNT A protease | Anthrax LF inh2 | Bead autofluor
Cc1c(NC(=O)CSc2nccn2C)c(=O)n(-c2ccccc2)n1C | 10 | 0 | ? | -1 | 16417*
O=C(Nc1ccccc1)N1CCN(c2cccc(C(F)(F)F)c2)CC1 | 6 | -3 | -1 | -1 | 9373
COc1ccccc1CNCC(O)(c1ccc(Cl)cc1)c1ccc(Cl)cc1 | -2 | -17 | ? | -4 | 23819*
CCNC(=S)NNC(=O)c1cccn(Cc2ccc(Cl)cc2Cl)c1=O | -1 | -3 | ? | -1 | 22212*
CC1=C(C(=O)N2CCOCC2)CC(CC(=O)NC2CCCCC2)C(=O)N1Cc1ccccc1 (stereo not drawn) | / | -2 | 0 | -9 | 3166
Cc1ccc(Cl)cc1-c1cc(C(=O)NCc2cc(C(F)(F)F)cc(C(F)(F)F)c2)[nH]n1 | / | -1 | 0 | -2 | 3392
CCCSc1nc(NCc2ccco2)c2c3c(sc2n1)COC(C)(C)C3 | -13 | -8 | -2 | -5 | 17467*
Cc1ccc(Cl)c(OCC(=O)NCc2ccco2)c1 | 4 | -3 | ? | -1 | 21508*
O=C(CCc1n[nH]c(=O)[nH]c1=O)N1CCOCC1 | -13 | 4 | 0 | 0 | 6245
COc1cccc(-c2nnc(SCc3nc4ccccc4[nH]3)n2N)c1 | 0 | -10 | -2 | 0 | 2716
Cc1sc(NC(=O)CSc2ncn(-c3ccccc3)n2)nc1-c1ccccc1 | -24 | 0 | 1 | -1 | 16319*
CC(=O)OC[C@@H]1CN(Cc2ccccc2)C[C@H](n2cnc3c(N4CCN(c5ccccc5)CC4)ncnc32)O1 | / | -3 | 0 | 4 | 4000
CCCCCCCCCCCCCCCC(=O)NCCc1c[nH]c2ccccc12 | 6 | -4 | -1 | -8 | 4130
CC1(c2nnnn2-c2ccc3c(c2)OCCO3)CCC(=O)N1CCCn1ccnc1 (stereo not drawn) | / | -3 | 0 | 0 | 5716
CCCCNC(=O)C1(C)CCN1C(=O)c1cc(-c2cccs2)oc1C (stereo not drawn) | / | -4 | 0 | -4 | 3957
Cn1c(SCC(=O)N2CCOCC2)nnc1-c1ccc(Cl)cc1Cl | -7 | -3 | 0 | -5 | 23071*
O=C(CCCCCn1c(=S)[nH]c2ccccc2c1=O)NCc1ccc2c(c1)OCO2 | -6 | -4 | -3 | -2 | 23096*
Cn1cnnc1SCC(=O)N(Cc1ccc2c(c1)OCO2)C1(C(=O)NC2CCCCC2)CCCC1 | -17 | 0 | 1 | -1 | 22413*
O=S(=O)(c1ccc(Cl)c(Cl)c1)N1CCc2nc3ccccc3n2CC1 | -3 | -4 | 0 | 6 | 17740*
Nc1c(C(=O)N2CCOCC2)sc(=S)n1-c1ccccc1 | 7 | -4 | -5 | 1 | 21197*
Cc1cccc(OCc2nc(-c3nonc3N)no2)c1C | / | -3 | ? | -1 | 22795*
COc1cccc(N(C(=O)c2snc(C(N)=O)c2N)C(C(=O)NCC2CCCO2)c2cccs2)c1 (stereo not drawn) | -10 | 6 | 3 | 14 | 3918
O=C(Nc1c(C(=O)N2CCCC2)cnn1-c1ccccc1)c1cccc(F)c1 | -8 | -4 | ? | 2 | 21118*
O=C(CSCc1ccccc1)Nc1ccc2c(c1)OCO2 | 7 | ? | -1 | -9 | 4154
O=C(CN1C(=O)C2(OCCO2)c2ccccc21)c1ccc(Cl)cc1 | -2 | 0 | ? | -3 | 16345*
SMILES | BJeLR lethal | BoNT-F LC inh | BoNT A protease | Anthrax LF inh2 | Bead autofluor
CCCC[C@@H]1Cc2[nH][nH]c(=O)c2[C@H](c2ccc(C(C)C)cc2)O1 | / | -3 | 0 | -1 | 5750
Nc1cccc2c1C(=O)N(C(=O)c1cccc(S(=O)(=O)N3CCCCCC3)c1)C2=O | 2 | -1 | 1 | -2 | 3481
CCCCOC(=O)c1ccc(NC(=O)c2ocnc2C)cc1 | -9 | -4 | ? | 0 | 24702*
Cc1ccc(S(=O)(=O)NCc2ccncc2)cc1 | 6 | -2 | 0 | -7 | 3355
N#Cc1c(-c2ccccc2)nc2n(c1=O)CCS2 | 5 | -19 | -2 | -15 | 4067
O=C(CN1CCN(Cc2ccccc2)CC1)c1ccccc1 | -15 | -4 | 0 | -2 | 3433
CC1(C(=O)NC2CCCC2)CCC(=O)N1Cc1ccccc1 (stereo not drawn) | -7 | 0 | ? | -3 | 23334*
O=[N+]([O-])c1ccc2cn(-c3ccccc3)nc2c1 | 2 | -1 | 2 | -1 | 2078
Cc1ccc(-c2nn3c(C)nnc3c3ccccc23)cc1S(=O)(=O)NCCN1CCOCC1 | -6 | -6 | -6 | -2 | 22118*
COc1ccc(C(=O)N2CCN(c3ccc(NC(=O)Cc4ccccc4)cc3)CC2)cc1 | -1 | -5 | -1 | -4 | 5722
COc1cccc(C2=NOC(C(=O)Nc3cccnc3Cl)C2)c1OC (stereo not drawn) | 4 | 0 | -1 | 3 | 2430
O=S1(=O)N[C@H](Cc2ccccc2)COc2cc(N3CC[C@H](O)C3)ccc21 | / | 3 | 0 | -9 | 4192
CC(=O)N1CCN(Cc2nc3cc(NC(=O)c4ccccc4Cl)ccc3n2C)CC1 | / | -2 | 0 | 5 | 4843
O=C(O)CCC1C(=O)NC(=O)CC1c1ccccc1 (stereo not drawn) | / | -6 | -1 | -8 | 3965
S=C(Nc1ccc2nc(-c3ccccn3)c(-c3ccccn3)nc2c1)N1CCCCCC1 | 9 | 5 | 20 | 10 | 2061
O=C(CCn1c(=O)[nH]c2ccsc2c1=O)N1CCN(c2cccc(Cl)c2)CC1 | -18 | 17 | -1 | -7 | ?
COc1ccc2nc(C)cc(SCC(=O)N/N=C/c3cccc4ccccc34)c2c1 | 19 | -2 | 1 | -1 | 19063*
Cc1nc(NC(=O)COc2ccccc2)sc1C(=O)Nc1cccc(Cl)c1 | 6 | -8 | ? | -4 | 24209*
O=C(CN1CCN(Cc2ccccc2)CC1)NCC1COc2ccccc2O1 (stereo not drawn) | -5 | -3 | -1 | -2 | 23257*
COCCNC(=O)c1onc(CSc2cc(C)cc(C)c2)c1C(=O)NCCOC | -6 | -3 | 0 | -3 | 2908
Cc1cc(C)c(S(=O)(=O)Nc2cccnc2)c(C)c1 | 2 | 2 | 2 | 0 | 22484*
Cc1ccc(CN2C(=O)/C(=C\c3ccc(C(=O)NCc4cccnc4)cc3)Oc3ccccc32)cc1 | 113* | / | / | / | /
CC(C)(C)P(=O)(CO)c1ccccc1 (stereo not drawn) | -6 | 2 | 3 | -3 | 19072*
O=S(=O)(c1ccccc1)c1cnc(-c2cccnc2)nc1-c1ccccc1 | 8 | -1 | 0 | -1 | 22391*
COc1ccc(NC(=S)Nc2ccc3c(c2)c(=O)n(C)n3-c2ccccc2)cc1 | / | -4 | 0 | -5 | 4070
C/C(=N\Nc1cc(-c2ccccc2)nc(-c2ccc(Br)cc2)n1)c1cccc(N)c1 | / | -13 | -6 | -5 | 17624*
O=C(O)c1ccc2c(c1)C(=O)N(Cc1ccc3c(c1)OCO3)C2=O | -3 | 0 | 0 | -2 | 23047*
O=c1c2cc(N3CCOCC3)ccc2[nH]c(=S)n1CCCN1CCCC1 | 5 | -1 | 1 | 0 | 10120

Source: PubChem
